The text below walks through data of PMC4336329 (PLoS ONE, 2015).

Out of some 310,000 compounds screened, about 14,000 (4.5%) showed an effect of 50% or more. The effect is printed as a negative number. Shown is part of a subset that was picked to be rich in strong results.
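Note: peak tail current of the secondary pulse compared with the same well before compound.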

The target of the assay is human ether-à-go-go-related gene (hERG) potassium channel (human, UniProt Q12809). Kind of assay: primary screen, population patch clamp on CHO cells stably expressing hERG; higher = less effect of the substance. Here is the method: Briefly, Chinese hamster ovary (CHO) cells stably expressing the hERG channel were dislodged from tissue culture flasks and dispensed into PPC plates. […] During the recording, background leak currents were estimated by a 100 ms step to -80 mV from an initial holding potential of -70 mV and subtracted from the subsequent current measurement. The campaign was conducted in two phases using slight differences in recording protocol. In the first phase, the initial voltage pulse used a 100 ms step to -30 mV from a holding potential of -70 mV, a 2 s conditioning step to +25 mV, and a 2 s test step to -30 mV. During the second phase of the screen, the potential during the conditioning step was raised to +45 mV. In both phases of the campaign, a secondary voltage pulse was applied using the same parameters as the second phase initial pulse. The initial and secondary pulses were applied in the absence of compound, and upon application of 1 μM and 10 μM test concentrations. […]
Chain of human ether-à-go-go-related gene (hERG) potassium channel (Q12809 whole entry, looked up): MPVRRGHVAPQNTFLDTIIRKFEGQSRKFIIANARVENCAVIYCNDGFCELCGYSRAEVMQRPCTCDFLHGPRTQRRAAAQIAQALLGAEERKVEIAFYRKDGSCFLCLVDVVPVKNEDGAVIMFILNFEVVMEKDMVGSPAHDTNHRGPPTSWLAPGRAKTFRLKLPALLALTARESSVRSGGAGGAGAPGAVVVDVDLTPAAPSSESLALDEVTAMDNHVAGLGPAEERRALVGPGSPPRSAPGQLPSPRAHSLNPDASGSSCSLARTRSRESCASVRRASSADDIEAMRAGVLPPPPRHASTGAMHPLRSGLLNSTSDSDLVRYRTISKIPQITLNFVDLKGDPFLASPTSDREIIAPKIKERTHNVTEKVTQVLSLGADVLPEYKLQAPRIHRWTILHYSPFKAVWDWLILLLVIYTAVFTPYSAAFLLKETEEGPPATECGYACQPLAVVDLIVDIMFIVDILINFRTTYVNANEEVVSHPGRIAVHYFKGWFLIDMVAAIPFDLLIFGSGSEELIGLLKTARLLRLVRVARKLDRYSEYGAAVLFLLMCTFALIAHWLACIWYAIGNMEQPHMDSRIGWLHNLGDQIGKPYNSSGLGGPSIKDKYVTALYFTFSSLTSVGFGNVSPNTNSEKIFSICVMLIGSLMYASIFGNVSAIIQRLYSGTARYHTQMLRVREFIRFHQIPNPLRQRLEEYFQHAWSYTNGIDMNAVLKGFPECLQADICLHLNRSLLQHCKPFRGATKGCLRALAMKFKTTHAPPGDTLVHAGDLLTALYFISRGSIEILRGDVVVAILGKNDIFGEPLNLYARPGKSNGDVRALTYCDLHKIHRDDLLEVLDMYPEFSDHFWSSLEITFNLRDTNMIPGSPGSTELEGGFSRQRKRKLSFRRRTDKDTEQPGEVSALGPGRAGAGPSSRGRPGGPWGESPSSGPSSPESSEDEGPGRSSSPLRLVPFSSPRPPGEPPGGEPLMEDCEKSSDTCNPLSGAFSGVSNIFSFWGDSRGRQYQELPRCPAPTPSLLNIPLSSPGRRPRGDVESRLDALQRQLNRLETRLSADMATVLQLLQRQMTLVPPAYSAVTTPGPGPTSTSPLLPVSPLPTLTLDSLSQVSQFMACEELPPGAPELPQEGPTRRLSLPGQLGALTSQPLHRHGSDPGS
`COc1ccc(Nc2nnc(Cc3ccncc3)c3ccccc23)c(OC)c1`: the “hERG current change (%, negative = inhibition) at 10uM” value was -72.7%. As to `Cc1cccc(NC(=O)Cn2cnc3c(oc4ccccc43)c2=O)c1`, the “hERG current change (%, negative = inhibition) at 10uM” value is 12.5%. The same measure for `Cc1nn(C)c(C)c1/C=C1/CC2C3CC=C4CC(O)CCC4(C)C3CCC2(C)C1=O` (centres unmarked): -8.03%. Regarding `COc1ccc(NC2CCN(C3CC(=O)N(c4ccc(F)c(Cl)c4)C3=O)CC2)cc1` (centres unmarked), the “hERG current change (%, negative = inhibition) at 10uM” value is recorded as -54.8%. Take `CCOc1ccc(N(CC(=O)NC2CCCC2)C(=O)CCC(=O)Nc2nc(C)cs2)cc1`: the “hERG current change (%, negative = inhibition) at 10uM” value stood at -28.8%.

Take `COc1ccc(C(=O)CNc2ccccc2CO)cc1`: the “hERG current change (%, negative = inhibition) at 10uM” value was 22.8%. On to `Cc1ccc(C)c(NC(=O)C2CCCN2C(=O)OC(C)(C)C)c1` (centres unmarked), for which the “hERG current change (%, negative = inhibition) at 10uM” value is reported as 1.04%. `CCOC(=O)c1cnc2ccc(OC)cc2c1NCc1ccccc1`: the “hERG current change (%, negative = inhibition) at 10uM” value is recorded as -65.8%.

On to `O=C(O)CC(CC(=O)Nc1ccc2ccccc2n1)c1ccccc1` (centres unmarked), for which the “hERG current change (%, negative = inhibition) at 10uM” value turned out to be 9.58%.

On to `CC(C)(C)OC(=O)N1CCC(CC2CC(c3ccccc3)=NO2)(C(=O)O)CC1` (centres unmarked), for which the “hERG current change (%, negative = inhibition) at 10uM” value was 14.7%.

For `CCOc1ccc(-c2n[nH]c(C)c2-c2ccccn2)c(O)c1`, the “hERG current change (%, negative = inhibition) at 10uM” value is 13.6%. As for `CCOC(=O)C1=C(C)N=C2SCCC(=O)N2C1c1cccs1` (centres unmarked), the “hERG current change (%, negative = inhibition) at 10uM” value was determined as -10.2%.

Consider `CCOC(=O)C1CCCN(C2=NC(=O)/C(=C/c3ccc(OC)c(OC)c3)S2)C1` (centres unmarked), for which the “hERG current change (%, negative = inhibition) at 10uM” value is listed as -22.8%. Take `COc1ccc(NC(=O)c2ccc(S(=O)(=O)N3CCOCC3)o2)cc1`: the “hERG current change (%, negative = inhibition) at 10uM” value was 0.458%.

In the case of `O=C(NCCN1CCN(C(=O)c2c(F)cccc2F)CC1)C(=O)Nc1ccc(Cl)cc1`, the “hERG current change (%, negative = inhibition) at 10uM” value is -32.5%.

On to `Cc1ccc(COC(=O)c2cc([N+](=O)[O-])ccc2N2CCOCC2)cc1`, for which the “hERG current change (%, negative = inhibition) at 10uM” value is -53.7%.

As to `Cc1ccccc1S(=O)(=O)Cc1ccc(C(=O)NC2CCCCCC2)o1`, the “hERG current change (%, negative = inhibition) at 10uM” value was -31.9%. For `Cc1nn(Cc2ccccc2)c(C)c1C(=O)NCc1ccccc1`, the “hERG current change (%, negative = inhibition) at 10uM” value is reported as 6.55%. On to `CC(=O)Nc1ccc(CN2CCN(CCC(C)C)C(CCO)C2)cc1` (centres unmarked), for which the “hERG current change (%, negative = inhibition) at 10uM” value stood at 19.7%. The result for `CCc1c(C)nc2ncnn2c1Nc1ccc(C)c(C)c1` reads -17.6%; that for `CC(/C=C1\SC(=Nc2cccnc2)NC1=O)=C\c1ccccc1`, 8.95%; that for `O=C(Nc1ccc(F)cc1F)C1CCN(c2ncnc3c2sc2cccc(F)c23)CC1`, 3.98%. Regarding `O=C(O)c1cccc(-n2c(-c3cnccn3)n[nH]c2=S)c1`, the “hERG current change (%, negative = inhibition) at 10uM” value was 20.4%. Regarding `CC1(C)Cc2c(cnn2-c2cccc(F)c2)C(NC(=O)c2ccc(=O)[nH]n2)C1` (centres unmarked), the “hERG current change (%, negative = inhibition) at 10uM” value was -70.2%. The result for `CCOC(=O)C1=C(COC(=O)CC(C)c2ccccc2)NC(=O)NC1C` (centres unmarked) reads -17.8%. With `FC(F)(F)c1cccc(-c2nnc(-c3ccccc3)c(N3CCOCC3)n2)c1`, the “hERG current change (%, negative = inhibition) at 10uM” value is on record as -19.7%. The result for `COc1ccc(-c2csc(N(CCCN3CCOCC3)C(=O)c3ccco3)n2)cc1.Cl` reads -32.4%; that for `Cc1ccc2c(c1)nnn2C1CCN(CC(=O)NCCc2nc3ccccc3[nH]2)CC1`, -27.9%; that for `COc1ccccc1C1CC(c2ccccc2)=NN1C(=O)c1ccccc1` (centres unmarked), 11.9%.

Take `CCOC(=O)C1CCN(c2nc3c(C)cccn3c(=O)c2/C=C(\C#N)S(=O)(=O)c2ccccc2)CC1`: the “hERG current change (%, negative = inhibition) at 10uM” value is listed as -18.1%. The result for `Cc1cc(NC(=O)CCC(=O)N(Cc2ccc(F)cc2)C(C(=O)NC2CCCC2)c2ccco2)no1` (centres unmarked) reads 0.819%; that for `CCN(CC(=O)Nc1c(F)cccc1F)C(=O)COc1ccc2c(c1)CCC2`, -2.81%; that for `CC1=C(C(=O)NC(C)c2ccccc2)C2(CCC(C)CC2)OC1=O` (centres unmarked), -4.71%. With `COc1ccc(S(=O)(=O)N2CCN(CC(=O)Nc3cccc(F)c3)CC2)cc1`, the “hERG current change (%, negative = inhibition) at 10uM” value is -54.1%. Consider `COCCCN1C(=O)C(=O)/C(=C(/O)c2ccccc2)C1c1ccc(N(C)C)cc1` (centres unmarked), for which the “hERG current change (%, negative = inhibition) at 10uM” value turned out to be 12.8%.

For the molecule `Cn1c(SCc2cccnc2)nc2c(c1=O)SCC2`, the “hERG current change (%, negative = inhibition) at 10uM” value amounted to 7.48%. With `CC1CN(C(C)C)C(C)CC1OC(=O)c1ccccc1` (centres unmarked), the “hERG current change (%, negative = inhibition) at 10uM” value is given as 15.7%. Regarding `COc1ccc(NC(=O)CSc2nnc(C3CC3)n2C)cc1S(=O)(=O)N1CCOCC1`, the “hERG current change (%, negative = inhibition) at 10uM” value was found to be -0.595%. The same measure for `CCOC(=O)C1CCN(CC(O)COCc2ccc(Cl)cc2)CC1.Cl` (centres unmarked): -79.2%. Turning to `Cc1ccc2cc3cc(C(=O)NCCCN4CC(C)CC(C)C4)oc3nc2c1` (centres unmarked), the “hERG current change (%, negative = inhibition) at 10uM” value is listed as -62.9%.

With `Cc1cccn2c(=O)c(/C=C(\C#N)S(=O)(=O)c3ccccc3)c(N3CCN(C)CC3)nc12`, the “hERG current change (%, negative = inhibition) at 10uM” value came to -45.5%. As to `COc1ccc(N(C(C)C(=O)NCCSCc2cccc(Cl)c2)S(C)(=O)=O)cc1` (centres unmarked), the “hERG current change (%, negative = inhibition) at 10uM” value was determined as -13.3%. Turning to `Cc1ccccc1Cn1c2ccccc2c2cnn(CC(=O)NCCCN3CCN(C)CC3)c(=O)c21`, the “hERG current change (%, negative = inhibition) at 10uM” value was -3.23%. As for `CCN(CC)c1nc(Nc2ccc([N+](=O)[O-])cc2)nc(N(CC)CC)n1`, the “hERG current change (%, negative = inhibition) at 10uM” value stood at 11.1%.
